From PubChem BioAssay
Tb PYK inh: inhibitors of Trypanosoma brucei pyruvate kinase | TbPYK enzyme, Kinase-Glo Plus ATP luminescence, 45 min | Potency, µM (titrated, usually from 76.8 µM), without a hit: top-dose activity, negative = inhibition, usual class: inhibitors | 410,000 compounds, 0.12% hits; also: % is scaled to controls: 0 for no effect and ±100 for the full control effect; nearly all actives have a fitted effect of over 50% in size
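Activity of T. brucei pyruvate kinase was followed by Kinase-Glo Plus luminescence after the enzyme reacted 45 min at room temperature with 130 uM ADP (final) and substrate. Test compounds were added before ADP at multiple concentrations.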
RE007 growth inh: less growth of the S. pombe RE007 Vpr strain. 360,000 compounds, 0.21% hits. Potency, µM (titrated, usually from 92.2 µM), for the others: top-dose activity change, negative = less growth, hits mostly inhibitors. AID 651644. S. pombe RE007 Vpr strain, BacTiter-Glo ATP luminescence, 24 h; active = well fitted falling curve with a large enough effect; inconclusive = small, poorly fitted or top-dose-only effect; inactive = no such curve, though single readings can be large or run the other way; also: % is scaled to controls: 0 for no effect and ±100 for the full control effect; nearly all actives have a fitted effect of over 50% in size
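Fission yeast RE007 carrying one integrated HIV-1 vpr copy, seeded at OD 0.01 in PMG+AL medium with 23 nL pinned compound. Grown 24 h at 30 degrees; viability read by BacTiter-Glo luminescence after 5 min.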
Giardia FBPA inh: blocks Giardia fructose-bisphosphate aldolase activity. Potency, µM (top dose mostly 59.6 µM), without a hit: at the highest dose activity, negative = inhibition, actives largely listed as inhibitors. purified Giardia FBPA. 290,000 compounds, 0.71% hits; also: % is scaled to controls: 0 for no effect and ±100 for the full control effect; nearly all actives have a fitted effect of over 55% in size
Target sequence (A8B2U2 whole entry, looked up): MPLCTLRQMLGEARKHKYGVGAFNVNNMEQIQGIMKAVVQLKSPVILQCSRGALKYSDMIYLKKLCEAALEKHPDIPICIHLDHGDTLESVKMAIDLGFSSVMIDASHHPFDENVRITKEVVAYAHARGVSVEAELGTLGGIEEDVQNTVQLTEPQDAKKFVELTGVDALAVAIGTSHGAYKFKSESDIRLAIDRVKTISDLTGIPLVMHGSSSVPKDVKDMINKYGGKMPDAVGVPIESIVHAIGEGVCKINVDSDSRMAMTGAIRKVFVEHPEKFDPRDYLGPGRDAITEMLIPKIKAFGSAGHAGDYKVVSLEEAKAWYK
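Giardia FBPA (40 nM reagent) was preincubated 10 min at RT with compound (up to 57.5 uM final), then substrate plus GAPDH/TPI/NAD/arsenate coupling system with diaphorase/resazurin was added; resorufin fluorescence (525/598 nm) was read after 20 min.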
LmPK inh: blocks Leishmania mexicana pyruvate kinase activity; Q27686; Potency, µM (doses to about 57.5 µM), inactives show top-dose activity change, negative = inhibition, usual class: inhibitors; 290,000 compounds, 0.37% hits; purified LmPK, Kinase-Glo ATP luminescence, 1 h; AID 1721; also: % is scaled to controls: 0 for no effect and ±100 for the full control effect
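ATP generated from ADP (0.1 mM) and PEP (0.5 mM) by 0.1 nM LmPK over 1 h at room temperature (pH 7.2 imidazole buffer) was detected by coupled luciferase luminescence. Values were normalized to uninhibited and no-enzyme wells.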
SARS PLpro yeast: SARS-CoV PLP inhibition in yeast | S. cerevisiae expressing SARS-CoV PLpro, growth rescue | Potency, µM (highest dose often 32.9 µM), for inactives: at the top dose activity, positive = growth rescue, hits mostly activators | 330,000 compounds, 0.19% hits; calls by dose curve; also: 0% is about no effect; nearly all actives have a fitted effect of over 55% in size
Starred values were filed as active, the others as inactive; u = inconclusive; x = no result shown; [ ] = remark or other dose. Compounds with a hit are over-represented: about 1.1% of the library has one in this group of screens. Unless noted, calls follow the shape of the dose curve; as a rule, active = well fitted curve in the direction sought with a large enough effect; inconclusive = small, poorly fitted or top-dose-only effect, or another doubt; inactive = no such curve, though single readings can be large; an effect the other way counts as inactive or inconclusive. Potency is read from the fitted curve at half-maximal effect.

SMILES	Tb PYK inh	RE007 growth inh	Giardia FBPA inh	LmPK inh	SARS PLpro yeast
COCCN=c1scc(-c2ccco2)n1/N=C/c1ccc(O)c(O)c1O	u	-25.2%	17.7µM*	-1.1%	u
Cc1cc(C)cc(N2C(=O)c3nccnc3C2=O)c1	-15.4%	1.6%	0.0%	-1.1%	-6.6%
CCC(C)(C)c1ccc(OCCCC[n+]2cccc(C)c2C)c(C(C)(C)CC)c1	4.7%	28.2µM*	0.4%	0.9%	-6.4%
CCOC(=O)c1nn(-c2ccc3c(c2)OCCO3)cc1O	2.2%	-14.5%	-1.4%	u	-0.4%
O=C(O)c1ccc(N/N=C/c2ccncc2)cc1	-7.0%	-15.6%	3.98µM*	-4.6%	-2.5%
O=[N+]([O-])c1cc([N+](=O)[O-])c2oc(-c3ccccc3)c(Br)c2c1O	10.4%	28.2µM*	3.6%	-6.6%	-12.7%
C=CCn1c(-c2ccc(Cl)cc2)c[nH]c1=S	u	7.8%	-27.4%	7.94µM*	u
O=C(NCc1ccc2c(c1)OCO2)c1ccccc1	-3.7%	-3.8%	3.8%	-5.6%	-0.7%
O=C1CC(N2CCN(c3ccc(Cl)cc3)CC2)C(=O)N1c1ccc(F)cc1 (stereo unspecified)	2.6%	3.2%	-1.6%	-0.8%	-11.8%
CN(C)c1ccc(N=Cc2ccco2)cc1	-15.5%	u	2.81µM*	u	-5.9%
Cc1cccc(N=C2c3cc([N+](=O)[O-])ccc3-c3c2cc([N+](=O)[O-])cc3[N+](=O)[O-])c1	-0.5%	22.4µM*	x	x	x
Cc1cccc(C(=O)n2c(=S)nc3ccccn32)c1	-20.0%	u	0.6%	12.6µM*	-3.9%
On1ccccc1=S	u	4.47µM*	x	x	x
CCC1CN(C(=O)Nc2ccccc2C(F)(F)F)c2ccccc2S1 (stereo unspecified)	4.8%[15.4 µM]	x	x	x	x
Cc1cc(NCc2ccccn2)n2ncc(-c3ccc(Cl)cc3)c2n1	-2.2%	28.2µM*	-10.7%	-3.8%	-1.4%
Cc1ccc2nc(-c3ccc(O)c(O)c3)cn2c1	-23.3%	16.6%	u	u	-3.4%
COc1ccc(C2C(=O)N(C3CCC(C)CC3)CC(=O)N2CCc2ccccc2)cc1OC (stereo unspecified)	-5.5%	x	x	x	x
CN1CCCN(Cc2ccc(Cl)cc2Cl)CC1	0.5%	-7.7%	19.9µM*	-9.7%	-3.7%
O=C(Nc1ccccc1)Oc1ccccc1	3.5%	-5.6%	4.2%	-2.8%	0.3%
O=C(CSc1cccc[n+]1[O-])c1cc2ccccc2o1	-12.3%	8.91µM*	u	20.8%	-32.3%
COc1ccc(Cn2c(-c3ccc(OC)cc3)n[nH]c2=S)cc1	u	13.5%	23.6%	u	6.6%
Cc1cc(C)n(CCN(C)Cc2nc(Cc3ccccc3F)no2)n1	-1.1%	-11.4%	-9.7%	28.2µM*	-1.8%
CCOc1ccc(N2C(=O)CC(SCCN)C2=O)cc1 (stereo unspecified)	0.0%	20µM*	-23.7%	-28.2%	-9.2%
Cc1cc(C)cc(NC(=O)C(=O)NCC2CCCO2)c1 (stereo unspecified)	-2.4%	-4.2%	2.3%	-14.1%	-0.1%
COc1ccc(NC(=O)CCCc2nnc3n(C(C)C)c(=O)c4sccc4n23)cc1Cl	-6.7%	x	x	x	x
SMILES	Tb PYK inh	RE007 growth inh	Giardia FBPA inh	LmPK inh	SARS PLpro yeast
O=C(Nc1ccc(F)c(Cl)c1)C1Cc2ccccc2CN1S(=O)(=O)c1ccc(F)cc1 (stereo unspecified)	-6.4%	x	x	x	x
COc1ccc(OCCCC(=O)N(C)CC(=O)Nc2c(C)cccc2C)cc1	9.7%	-14.4%	x	x	-2.4%
Cc1c(C2(O)CCCCC2)[nH]c2ccc(C(F)(F)F)cc12	3.7%	39.8µM*	x	x	-2.1%
O=C1c2ccccc2NC(c2ccc(Cl)cc2Cl)N1O (stereo unspecified)	4.2%	u	4.2%	1.6%	14.1µM*
CNC(=O)C1CCC(Cn2c(=O)c3sccc3n(CC(=O)Nc3cc(C)cc(C)c3)c2=O)CC1 (stereo unspecified)	-7.8%	x	x	x	x
Nc1ccn(C2CO[C@H](CO)O2)c(=O)n1 (stereo partly specified)	2.8%	x	x	x	x
COc1ccc(N2Cc3ccccc3C2=O)cc1	-25.8%	u	-2.4%	14.1µM*	-11.9%
Cc1ccc(NC(=O)c2c(C)cc(C)nc2SCC(=O)Nc2ccc(Br)cc2)cc1	0.3%	x	x	x	x
